Values joined by “and” are separate entries in the source; they are usually repeats but may differ in a detail not shown here. Equal entries are not always repeated. Among all 300,000 compounds or so, about 480 (0.16%) were called active.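 Rule for the calls: active = inhibition over 29.93%, a cutoff 3 SD above the screen mean, later confirmed by dose response; inconclusive = inhibition over 29.93% but no dose response follow-up; inactive = inhibition at most 29.93% or unconfirmed.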 The list is a sample of the results. Results with a measured potency or affinity are listed apart.
Test: PhoP-dependent GFP reporter repression – Salmonella Typhimurium, primary screen (AID 1863);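 note: 0% = low Mg2+ inducing control and 100% = high Mg2+ repressing control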
Conditions: S. Typhimurium PhoP-regulated promoter GFP reporter, 4 h; at 50 µM; stronger effect = higher value

inhibition, inactive:
COc1cccc2cc(CC(=O)c3cc(C)ccc3C)c(=O)oc12 -3.13%
CCOc1ccc(NC(=O)CN(C)C(=O)c2ccc3nc(CC)c(CC)nc3c2)cc1OCC -9.1%
CC(C)C[C@H](NC(=O)c1nc[nH]c1C(=O)NCCCCCNC(=O)OC(C)(C)C)C(=O)OCc1ccccc1 -4.74%
Cc1ccc(S(=O)(=O)N2CCN(C(=O)CC(C)C)CC2)cc1 3.71%
Cc1ccc(NC(=O)Nc2ccon2)cc1Cl 0.2%
Clc1ccccc1CONc1ncnc2nonc12 -2.15%
CCC(C)(C)NC(=O)Cc1ccc(OC)c(OC)c1 -10.6%
O=Cc1c(F)cccc1N1CCCC1 8.32%
Cc1cccc(NC(=O)CC2(CC(=O)O)CCCC2)c1 -1.98%
Cc1ccc(C2N(c3ccc(Cl)cc3)C(=O)N3CCCN23)cc1 (centres undefined) -0.36%
O=[N+]([O-])c1cc2cccnc2c2ncccc12 -10.2%
CCOC(=O)COc1cc([N+](=O)[O-])cc2cccnc12 1.41%
CN(C)[C@@H]1C(=O)C(C(=O)NCN2CCCC2)=C(O)[C@@]2(O)C(=O)C3=C(O)c4c(O)cccc4[C@@](C)(O)C3CC12 (some centres undefined) 1.32%
O=C1C(Oc2ccc(Cl)cc2)C(c2ccc3c(c2)OCO3)N1CC1CCCO1 (centres undefined) -1.66%
COc1ccc(-c2cc(C(F)(F)F)n3nc(C(=O)N4CCN5CCCC5C4)cc3n2)cc1OC (centres undefined) 8.34%
CN1C(=O)[C@@H]2[C@H](C1=O)[C@@H]1C(=O)Nc3ccccc3C(=O)N1[C@@H]2c1ccc(F)cc1 6.12%
CC1Cc2ccccc2N1C(=O)CSc1nnnn1-c1ccc2c(c1)OCCO2 (centres undefined) 4.49%
C#CCOCCOCCOCCNc1nc(N2CCN(C(=O)CCCCCCCCCCNC(=O)[C@H](CCCCN)n3cc(C)nn3)CC2)nc(N2CCN(C(=O)CCCCCCCCCCNC(=O)[C@H](CCCN=C(N)N)n3cc(C[C@@H](C)CC)nn3)CC2)n1 23.8%
C#CCOCCOCCOCCNc1nc(N2CCN(C(=O)CCCCCCCCCCNC(=O)[C@H](CCCCN)n3cc(CCCC(=O)O)nn3)CC2)nc(N2CCN(C(=O)CCCCCCCCCCNC(=O)[C@H](CCCN=C(N)N)n3cc(C[C@@H](C)CC)nn3)CC2)n1 -5.84%
C#CCOCCOCCOCCNc1nc(N2CCN(C(=O)CCCCCCCCCCNC(=O)[C@H](CCCCN)n3cc(CCO)nn3)CC2)nc(N2CCN(C(=O)CCCCCCCCCCNC(=O)[C@H](CCCN=C(N)N)n3cc(C[C@@H](C)CC)nn3)CC2)n1 25.8%
C#CCOCCOCCOCCNc1nc(N2CCN(C(=O)CCCCCCCCCCNC(=O)[C@H](CCCCN)n3cc(C[C@@H](C)CC)nn3)CC2)nc(N2CCN(C(=O)CCCCCCCCCCNC(=O)[C@H](CCCCN)n3cc(C[C@@H](C)CC)nn3)CC2)n1 20.6%
Cc1cc(C)cc(NC(=O)CN(C)S(=O)(=O)c2cccc3nsnc23)c1 -9.89%
CC(C)CCNC(=O)NC(=O)COC(=O)CCN=C1NS(=O)(=O)c2ccccc21 -10.2%
COC(=O)CCC(=O)N1CN2CN(C(=O)CCC(=O)OC)CC([N+](=O)[O-])(C2)C1 -5.21%
c1ccc(Nc2nn[nH]n2)cc1 -21.5%
CC[C@H]1OC(=O)[C@H](C)[C@@H](O[C@H]2C[C@@](C)(OC)[C@@H](O)[C@H](C)O2)[C@H](C)[C@@H](O[C@@H]2O[C@H](C)C[C@H](N(C)C)[C@H]2O)[C@](C)(OC)C[C@@H](C)C(=O)[C@H](C)[C@@H](O)[C@]1(C)O -8.63% and -8.23%
CCC(=O)O[C@@H]1CC(=O)O[C@H](C)CC=CC=C[C@@H](O)[C@H](C)C[C@H](CC=O)[C@H](O[C@H]2O[C@H](C)[C@@H](O[C@H]3C[C@@](C)(O)[C@@H](OC(=O)CC)[C@H](C)O3)[C@H](N(C)C)[C@H]2O)[C@H]1OC -22.5%
CC1CCCN(C(=O)c2ccc(S(=O)(=O)Nc3ccccc3Cl)cc2)C1 (centres undefined) 3.82%
Cc1ccc(CN2C(=O)CCC2C(=O)NCCN2CCN(c3cccc(Cl)c3)CC2)cc1 (centres undefined) -4.51%
CCOCCCNC(=O)c1ccc2c(c1)ncn2-c1ccc(C)cc1C -8.15%
NC(N)=N/N=C/c1ccc(OCc2ccccc2)cc1 17.1%
NC(N)=N/N=C/c1ccc(OCc2ccccc2)c(OCc2ccccc2)c1 10.4%
COc1cc(/C=N/N=C(N)N)ccc1OCc1ccc(Cl)cc1 2.42%
NC(N)=N/N=C/c1ccc(OCc2ccc(Cl)cc2Cl)cc1 -0.84%
CCn1ncc(Cl)c1C(=O)NC(=S)Nc1c(C)cc(C)cc1[N+](=O)[O-] 8.05%
CC(=O)c1cccc(NC(=O)CCCNC(=O)c2ccc(Cl)cc2)c1 0.5%
O=C(O)[C@@H]1CSC2c3ccccc3C(=O)N21 (some centres undefined) -0.36%
CSCC[C@H](NC(=O)Nc1ccc(Oc2ccccc2)cc1)C(=O)O 0.47%
COC(=O)CSc1nc(N)c(C#N)c(CC(C)C)c1C#N -5.81%
Cc1ccc(NS(=O)(=O)c2ccc3c(c2)NC(=O)CCS3)cc1F 4.54%
COc1ccc(NC(=O)C/C(C)=N/NC(=O)c2cccs2)c([N+](=O)[O-])c1 6.98%
Cc1ccc2ccc(C(Nc3ccccn3)c3ccccc3)c(O)c2n1 (centres undefined) 26.2%
COc1ccccc1NC(c1cccnc1)c1ccc2cccnc2c1O (centres undefined) 24.8%
Oc1ccccc1C(Nc1nccs1)c1ccc2cccnc2c1O (centres undefined) 1.53%
Oc1c(C(Nc2cccc(C(F)(F)F)c2)c2cccnc2)ccc2cccnc12 (centres undefined) 69.6%
O=C(Cc1cccs1)NCc1ccncc1 20.6%
CC1(C)CCC/C(=C\c2ccccc2)C1=O -2.34%
O=S(=O)(/N=C(/NNS(=O)(=O)c1ccccc1)c1ccccc1)c1ccccc1 -3.53%
CCN(CC)CCN(C)c1ccc(N2C(=O)C3CC=CCC3C2=O)cc1[N+](=O)[O-] (centres undefined) -7.43%
COc1ccc(Nc2nc(NCC3CCCO3)c3ccccc3n2)c(OC)c1 (centres undefined) 0.13%
c1ccc(Nc2nc(NCC3CCCO3)c3ccccc3n2)cc1 (centres undefined) -1.89%
Oc1ccccc1Nc1nc(NCC2CCCO2)c2ccccc2n1 (centres undefined) 13.1%
Oc1ccc(Nc2nc(NCC3CCCO3)c3ccccc3n2)cc1 (centres undefined) -10.2%
COCCOCC(O)CN1CCN(c2ccccc2)CC1 (centres undefined) 4.06%
COc1ccccc1-c1noc(-c2ccccc2C(=O)NCC2CCCO2)n1 (centres undefined) -3.19%
COc1ccc(Nc2c3ccccc3nc3ccccc23)cc1 -2.51%
O=C(O)c1cccc(Nc2c3ccccc3nc3ccccc23)c1 10.2%
Fc1cccc(Nc2c3c(nc4ccccc24)CCC3)c1 6.97%
Cc1ccc2nc3c(c(Nc4ccccc4)c2c1)CCC3 21.7%
c1ccc(Nc2c3c(nc4ccccc24)CCC3)cc1 20.2%
COc1ccc(Nc2c3c(nc4ccccc24)CCC3)cc1 12.7%
CCOc1ccc(Nc2nc(N)c3ccccc3n2)cc1 29.9%
Cc1cc(Nc2cccc(O)c2)c2ccccc2n1 13.6%
Nc1n[nH]c(N)c1N=Nc1ccccc1F -3.09%
CCC(=O)Nc1ccc(C(=O)CSc2nc(N)cc(N)n2)cc1 4.88%
CS(=O)(=O)N1CCN(c2ccccc2NC(=O)c2cccnc2)CC1 -0.66%
CC(C)CCNC(=O)c1c(CSc2ccccc2)noc1C(=O)NCc1ccccc1 -1.54%
Cc1cc(-c2nnc(SCC(=O)Nc3ccc(F)cc3F)n2N)n[nH]1 -6.5%
COc1ccc(S(=O)(=O)N2CCC(C(=O)Nc3c(F)cccc3F)CC2)cc1 14.7%
Cn1c(=O)[nH]c(=O)c2c1nc(CN1CCN(c3ccc(F)cc3)CC1)n2CCCc1ccccc1 -9.74%
CO[C@@]12[C@H](COC(N)=O)C3=C(C(=O)C(C)=C(N)C3=O)N1C[C@@H]1N[C@@H]12 17.4%
COc1ccc(C(=O)N2CCN(c3ncccn3)CC2)cc1 6.73%
COc1ccc(-n2c(SCc3cccnc3)nc3c(c2=O)SCC3)cc1OC -5.3%
Cc1ccccc1OCC(=O)NCC(=O)N/N=C/c1cccc([N+](=O)[O-])c1 -0.52%
CCS(=O)(=O)Nc1c(C)n(C)n(-c2ccccc2)c1=O -5.83%
NS(=O)(=O)c1ccc(CNC(=O)c2cc(-c3cccnc3)nc3ccc(Br)cc23)cc1 -5.23%
Cc1ccccc1N1CCN(C2CCCN(C(=O)c3ccccn3)C2)CC1 (centres undefined) -6.14%
C=CCCCCCCCCC(=O)N1CCN(c2cc3c(cc2F)c(=O)c(C(=O)O)cn3CC)CC1 11.3%
CCn1cc(C(=O)O)c(=O)c2cc(F)c(N3CCN(C(=S)NC(=O)c4cc(OC)cc(OC)c4)CC3)cc21 23.2%
CCn1cc(S(=O)(=O)c2ccc(OC)cc2)c(=O)c2cc(F)c(N3CCN(C)CC3)cc21 -6.69%
CCn1cc(C(=O)O)c(=O)c2cc(F)c(N3CCN(S(=O)(=O)c4ccc(NC(=O)OC)cc4)CC3)cc21 -9.02%
Cc1cccc(C(=O)NC(=S)N2CCN(C(=S)NC(=O)c3cccc(C)c3)CC2)c1 12.1%
CCn1cc(C(=O)O)c(=O)c2cc(F)c(N3CCN(S(=O)(=O)c4ccc(Br)cc4)CC3)cc21 3.63%
CCn1cc(C(=O)O)c(=O)c2cnc(N3CCN(C(=S)NC(=O)c4ccc(OC)cc4)CC3)nc21 1.6%
